Source: PubChem BioAssay (National Center for Advancing Translational Sciences (NCATS))
Most compounds without a hit are left out; they make up all but 10% or so of the library.
CtBP-E1A inh: inhibitors of CtBP/E1A interaction; 340,000 tested, 0.49% active; AlphaScreen GST-E1A/His-CtBP binding, 1536-well; stronger effect = lower value; AID 651724; activity change, % (no concentration beside the values); in the data active means activity change below about -65%; inconclusive means mostly about -30% to -63%
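Homogeneous bead-based format: GST-tagged E1A captured on glutathione donor beads, His-tagged CtBP on nickel acceptor beads; compounds precede bead addition by 2 h at 37 °C.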
Six1-Eya2 blk: inhibitors of human Six1/Eya2 interaction | activity change, % (no concentration beside the values) | 360,000 tested, 0.56% active | AlphaScreen GST-Six1/His-Eya2 binding, biochemical; stronger effect = lower value | AID 651725; in the data active means activity change below about -65%; inconclusive means mostly about -30% to -63%
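GST-Six1 + His-Eya2 (5X stock: 250/500 nM); Tris pH 8.0, 300 mM NaCl, 0.05% BSA, 0.02% Tween 20; GSH donor/Ni acceptor beads; 1 h 37 °C dark; AlphaScreen readout.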
HP1b binding inh: HP1-beta chromodomain-methylated histone interaction inhibition; P83916; AlphaScreen HP1-beta / biotin-H3K9me3 peptide binding; Potency, µM (doses to about 114 µM), actives largely listed as inhibitors; 390,000 tested, 0.56% active; further: nearly all actives have a fitted effect of over 70% in size
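HP1-beta protein (50 nM final) preincubated 30 min at room temperature with biotinylated H3(1-18)K9me3 peptide (50 nM) in PBS pH 7.4, 0.01% Tween-20, then compound added for 30 min. AlphaScreen streptavidin donor/nickel chelate acceptor beads (10 ug/mL final), 30 min dark, luminescence read.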
G9a inh: inhibitors of human histone lysine methyltransferase G9a. 350,000 tested, 8.8% active. Potency, µM (highest dose often 102 µM), most hits filed as inhibitors. Q96KQ7. G9a H3K9 monomethylation, AlphaScreen, 2 h; further: nearly all actives have a fitted effect of over 75% in size
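G9a (20 nM) was preincubated 15 min with compound, then reacted 2 h at room temperature with 500 nM biotin-H3K9 peptide and 20 µM SAM. Monomethyl-H3K9 detected by AlphaScreen using anti-H3K9me1 antibody.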
BAZ2B inh: inhibitors of human BAZ2B bromodomain. Q9UIF8. AlphaScreen BAZ2B-H3K14Ac peptide displacement. Potency, µM (highest dose often 114 µM), actives largely listed as inhibitors. 360,000 tested, 4.4% active; further: nearly all actives have a fitted effect of over 60% in size
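AlphaScreen luminescence quantifies BAZ2B engagement of H3K14Ac peptide; the protein and biotinylated peptide are both at 50 nM final, buffer PBS pH 7.4 with 0.01% Tween-20, all steps at room temperature.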
JMJD2A Tudor inh: JMJD2A Tudor domain (human) inhibition | O75164 | AlphaScreen JMJD2A-Tudor / H3K4me3 peptide binding | Potency, µM (highest dose often 114 µM), actives largely listed as inhibitors | 390,000 tested, 4.4% active | AID 504339; further: nearly all actives have a fitted effect of over 50% in size
Of the large screens only hits and unclear results are named; the others gave an inactive call. Unless noted, the call rests on the fitted dose curve; in most records, active means well fitted inhibition curve with a large enough effect; inconclusive means small, poorly fitted or top-dose-only effect; inactive means no such curve, though single readings can be large or run the other way.

CC(=O)C1=C(O)C(=O)N(c2ccc(Br)cn2)C1c1cccc([N+](=O)[O-])c1 (centres undefined)	none
CCOc1ccc(-c2nnc(SCc3nc4ccccc4[nH]3)n2N)cc1	G9a inh inconclusive, BAZ2B inh inconclusive, JMJD2A Tudor inh 89.1µM
Cc1ccc(C(=O)NNC(=O)/C=C\C(=O)O)cc1	G9a inh 50µM, BAZ2B inh inconclusive
CN(C)c1ccc(C(=C2C=CC(=[N+](C)C)C=C2)c2ccccc2)cc1	G9a inh 11µM (no result: CtBP-E1A inh, Six1-Eya2 blk, HP1b binding inh, BAZ2B inh, JMJD2A Tudor inh)
NC(N)=NS(=O)(=O)c1ccc(NC(=S)NC(=O)c2ccc3c(c2)OCO3)cc1	G9a inh 44.7µM (no result: CtBP-E1A inh)
Cn1c(CNC(=O)c2ccco2)nnc1SCC(=O)Nc1ccccc1Cl	none
Cc1ccc(-c2nnc(SCc3nc4ccccc4[nH]3)n2Cc2ccco2)cc1	BAZ2B inh inconclusive, JMJD2A Tudor inh 79.4µM (no result: G9a inh)
O=C1C=C(c2ccccc2)CC(c2cccs2)C1n1cnc([N+](=O)[O-])c1 (centres undefined)	HP1b binding inh inconclusive, G9a inh 44.7µM
COC(=O)c1[nH]c2ccc(C)cc2c1NC(=O)CN1CCCc2ccccc21	HP1b binding inh inconclusive, G9a inh inconclusive, BAZ2B inh inconclusive
O=C(CN1C(=O)CCSc2ccc(S(=O)(=O)N3CCCC3)cc21)Nc1ccccc1	none
CC1CCCN(CC(O)COC(c2ccccc2)c2ccccc2)C1 (centres undefined)	none
O=C(N/N=C/c1ccccn1)c1cc(-c2cccc3ccccc23)n[nH]1	CtBP-E1A inh inconclusive, HP1b binding inh inconclusive, JMJD2A Tudor inh inconclusive
CSc1n[nH]c(NC(C)=O)n1	BAZ2B inh inconclusive, JMJD2A Tudor inh 11µM
O=C(COC(=O)CCC(=O)c1ccc(F)cc1)Nc1ccccc1	none
O=C(COc1ccc(Cl)cc1)OCc1csc(Nc2ccccc2)n1	G9a inh 10µM
CN(C)c1ccc(/C=C/c2ccncc2)cc1	G9a inh inconclusive, BAZ2B inh inconclusive
CCOc1ccc(NC(=O)CN2CCN(CC(=O)Nc3ccccc3OCC)CC2)cc1	none (no result: CtBP-E1A inh, Six1-Eya2 blk)
Cc1ccc(-n2nc3c(c2NC(=O)CC(C)C)CS(=O)(=O)C3)c(C)c1	none
O=[N+]([O-])c1cccc(NC(=S)NCc2ccncc2)c1	G9a inh 35.5µM
CC1NC(=O)NC1CCCCCC(=O)NCCc1ccccc1 (centres undefined)	HP1b binding inh inconclusive, G9a inh inconclusive, BAZ2B inh 0.89µM, JMJD2A Tudor inh 3.5µM
COC(=O)C1=C(C)N(Cc2ccco2)C(=O)N[C@@H]1c1ccco1	none (no result: G9a inh, BAZ2B inh)
COc1ccc(N2CCN(C(=O)Cn3nc(Cc4cccnc4)c4ccccc4c3=O)CC2)cc1	G9a inh inconclusive, BAZ2B inh inconclusive (no result: CtBP-E1A inh, Six1-Eya2 blk)
CCCCN(C)CCNC(=O)c1cc(-c2cccnc2)nc2ccc(S(=O)(=O)N3CCC(C)CC3)cc12	G9a inh 50µM, JMJD2A Tudor inh inconclusive
CCOc1ccc(/C=C/c2nc(C#N)c(N3CCN(c4ccc(OC)cc4)CC3)o2)cc1	none (no result: CtBP-E1A inh, Six1-Eya2 blk)
Cc1ccc2[nH]c3c(c2c1)CN(C(=O)CN1CCN(c2ccccc2F)CC1)CC3	G9a inh 31.6µM (no result: CtBP-E1A inh, Six1-Eya2 blk, HP1b binding inh, JMJD2A Tudor inh)
Cn1c(=O)n(Cc2ccccc2)c(=O)c2c1nc1n2CCCN1Cc1ccccc1	none
Cc1cccc(NC(=S)N/N=C/c2ccc([N+](=O)[O-])s2)c1	CtBP-E1A inh inconclusive, Six1-Eya2 blk inconclusive, HP1b binding inh inconclusive, G9a inh inconclusive, BAZ2B inh 10µM, JMJD2A Tudor inh 56.2µM
O=C1C(Cc2cccc([N+](=O)[O-])c2)SC(=Nc2ccccc2)N1c1ccccc1 (centres undefined)	none
COc1ccc(CN2C(=O)CS/C2=N/N=C/c2cccs2)cc1	none
Nc1ccccc1Sc1ccccc1[N+](=O)[O-]	BAZ2B inh inconclusive, JMJD2A Tudor inh inconclusive
O=C(/C=C/c1ccccc1)N1CCN(c2c(Cl)cccc2[N+](=O)[O-])CC1	Six1-Eya2 blk inconclusive, G9a inh inconclusive, BAZ2B inh inconclusive, JMJD2A Tudor inh inconclusive
O=C(N/N=C/c1sc2ccccc2c1O)c1ccccc1	CtBP-E1A inh inconclusive, Six1-Eya2 blk -87, G9a inh inconclusive, BAZ2B inh inconclusive, JMJD2A Tudor inh inconclusive
